In PubChem BioAssay AID1159580 (chemical genetic matrix, 2015):
“And” between values parts separate entries of the source, which are not always exact repeats. Equal values may be shown once. About 2,000 (36%) of roughly 5,500 compounds were called active. Inconclusive results (about 18%) are left out. No stated cut-off is given here; in the data, active means normalized growth mostly below about 0.91 (no sharp cut-off); inconclusive means no clear call, values can overlap the other calls; inactive means mostly above about 0.92. The list shows a part of the results.

Assay: chemical genetic growth profiling, strain panel (AID 1159580);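 further: tested at 20 µM; growth read once vehicle control cultures reached saturation at 30 °C; 1 = growth at the plate median or of vehicle wells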
Conditions: S. cerevisiae deletion strains, growth OD

Measured: normalized growth

Cc1nc2ccccn2c(=O)c1CCN1CCC(C(=O)c2ccc(F)cc2)CC1
inactive: locus YAL013W, strain DEP1, stronger effect = lower value 1.02 and 1.01 | locus YAL021C, strain ccr4, stronger effect = lower value 1 | locus YAL026C, strain drs2, stronger effect = lower value 1 | locus YAL030W, strain snc1, stronger effect = lower value 0.999 | locus YAL040C, strain CLN3, stronger effect = lower value 0.993 | locus YBL061C, strain skt5, stronger effect = lower value 0.983 | locus YBR009C, strain hhf1, stronger effect = lower value 0.987 | locus YBR021W, strain FUR4, stronger effect = lower value 0.981 | locus YBR023C, strain chs3, stronger effect = lower value 0.986 | locus YBR171W, strain sec66, stronger effect = lower value 0.981 | locus YBR229C, strain ROT2, stronger effect = lower value 1.02 | locus YBR231C, strain swc5, stronger effect = lower value 0.984 | locus YBR279W, strain paf1, stronger effect = lower value 0.977 | locus YCL011C, strain gbp2, stronger effect = lower value 0.997 | locus YCL016C, strain dcc1, stronger effect = lower value 0.989 | locus YCL029C, strain bik1, stronger effect = lower value 0.999 | locus YCL061C, strain MRC1 (second series), stronger effect = lower value 1.01 | locus YCL061C, strain MRC1, stronger effect = lower value 1.02 | locus YCL069W, strain vba3, stronger effect = lower value 1 | locus YCR088W, strain abp1, stronger effect = lower value 0.982 | locus YDL005C, strain med2, stronger effect = lower value 0.973 | locus YDL035C, strain GPR1, stronger effect = lower value 1.02 | locus YDL040C, strain nat1, stronger effect = lower value 1 | locus YDL074C, strain BRE1, stronger effect = lower value 1.07 | locus YDL101C, strain DUN1, stronger effect = lower value 1.04 | locus YDL134C, strain PPH21, stronger effect = lower value 1.02 | locus YDL185W, strain tfp1, stronger effect = lower value 0.992 | locus YDL192W, strain arf1, stronger effect = lower value 0.997 | locus YDR001C, strain nth1, stronger effect = lower value 0.986 | locus YDR069C, strain doa4, stronger effect = lower value 0.972 | locus YDR101C, strain arx1, stronger effect = lower value 0.979 | locus YDR137W, strain rgp1, stronger effect = lower value 0.976 | locus YDR150W, strain NUM1, stronger effect = lower value 1.03 and 1 | locus YDR159W, strain sac3, stronger effect = lower value 0.977 | locus YDR162C, strain NBP2, stronger effect = lower value 1.05 | locus YDR195W, strain ref2 0.996 | locus YDR297W, strain sur2, stronger effect = lower value 0.98 | locus YDR318W, strain mcm21, stronger effect = lower value 0.983 | locus YDR334W, strain swr1, stronger effect = lower value 0.982 | locus YDR335W, strain msn5, stronger effect = lower value 0.984 | locus YDR363W, strain ESC2, stronger effect = lower value 1.01 | locus YDR388W, stronger effect = lower value 0.995 | locus YDR392W, strain spt3, stronger effect = lower value 0.988 | locus YDR502C, strain sam2, stronger effect = lower value 1.01 | locus YEL003W, strain gim4, stronger effect = lower value 0.997 | locus YEL037C, strain rad23, stronger effect = lower value 0.984 | locus YEL061C, strain CIN8 (second series), stronger effect = lower value 0.994 | locus YEL061C, strain CIN8, stronger effect = lower value 1.01 | locus YER002W, strain NOP16, stronger effect = lower value 0.983 | locus YER015W, strain faa2, stronger effect = lower value 0.997 | locus YER016W, strain bim1, stronger effect = lower value 0.985 | locus YER110C, stronger effect = lower value 0.991 | locus YER111C, strain swi4, stronger effect = lower value 0.973 | locus YER155C, strain BEM2 (second series), stronger effect = lower value 1 | locus YER155C, strain BEM2, stronger effect = lower value 1.02 | locus YER167W, strain BCK2, stronger effect = lower value 1.01 | locus YFR010W, strain ubp6, stronger effect = lower value 0.989 | locus YGL078C, strain dbp3, stronger effect = lower value 0.999 | locus YGL086W, strain mad1, stronger effect = lower value 0.996 | locus YGL167C, strain pmr1, stronger effect = lower value 0.983 | locus YGL173C, strain kem1, stronger effect = lower value 0.992 | locus YGL227W, strain vid30, stronger effect = lower value 1 | locus YGL240W, strain doc1, stronger effect = lower value 1.01 | locus YGL248W, strain PDE1, stronger effect = lower value 1.02 | locus YGL253W, strain hxk2, stronger effect = lower value 0.996 | locus YGR078C, strain PAC10, stronger effect = lower value 1.04 and 1.02 | locus YGR135W, strain pre9, stronger effect = lower value 1 | locus YGR229C, strain SMI1, stronger effect = lower value 1.04 | locus YGR252W, strain gcn5, stronger effect = lower value 0.945 | locus YHR013C, strain ard1, stronger effect = lower value 0.97 | locus YHR027C, strain rpn1, stronger effect = lower value 0.985 | locus YHR030C, strain SLT2, stronger effect = lower value 1.02 | locus YHR079C, strain IRE1 (second series), stronger effect = lower value 0.985 | locus YHR079C, strain IRE1, stronger effect = lower value 1.05 | locus YHR094C, strain hxt1, stronger effect = lower value 0.998 | locus YHR129C, strain ARP1, stronger effect = lower value 1.02 | locus YHR142W, strain chs7, stronger effect = lower value 0.968 | locus YHR200W, strain rpn10, stronger effect = lower value 0.998 | locus YIL066C, strain RNR3, stronger effect = lower value 1.03 | locus YIL073C, strain SPO22, stronger effect = lower value 0.973 | locus YIL125W, strain kgd1, stronger effect = lower value 1 | locus YIR030C, strain dcg1, stronger effect = lower value 1 | locus YJL092W, strain hpr5, stronger effect = lower value 0.987 | locus YJL095W, strain BCK1 (second series), stronger effect = lower value 0.986 | locus YJL095W, strain BCK1, stronger effect = lower value 1.04 and 1.01 | locus YJL115W, strain asf1, stronger effect = lower value 0.991 | locus YJL129C, strain trk1, stronger effect = lower value 0.987 | locus YJL134W, strain LCB3, stronger effect = lower value 1.02 | locus YJL154C, strain vps35, stronger effect = lower value 0.987 | locus YJL164C, strain tpk1, stronger effect = lower value 0.993 | locus YJL166W, strain qcr8, stronger effect = lower value 0.996 | locus YJL168C, strain set2, stronger effect = lower value 0.99 | locus YJL187C, strain SWE1 (second series), stronger effect = lower value 1.03 | locus YJR043C, strain POL32, stronger effect = lower value 1 | locus YJR066W, strain TOR1, stronger effect = lower value 0.993
